Screening data (PubChem)
Shown are actives, neighbours in structure and some others; about 2.9% of the full set was active somewhere.
ZTA DNA inh: ZTA (EBV) inhibition in EBNA-1 counter-screen; inhibition, % at 11 µM; 320,000 compounds, 0.15% hits; ZTA-DNA binding, fluorescence polarization; in the data active means inhibition above about 33%
pPAFAH FP inh: pPAFAH enzyme inhibitors, primary screen, biochemical, fluorescence polarization, human | 330,000 compounds, 1.5% hits | recombinant pPAFAH, FP-rhodamine probe fluorescence polarization | Platelet-activating factor acetylhydrolase (Homo sapiens), Q13093 | inhibition, % at 3.39 µM;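 active means inhibition above the mean inhibition across the screen plus 3 SD, cut at about 25% in these data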;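 further: inhibitors block binding of the rhodamine activity-based probe so polarization drops; 0% = enzyme with DMSO and 100% = wells lacking pPAFAH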
Target sequence (Q13093 whole entry, looked up): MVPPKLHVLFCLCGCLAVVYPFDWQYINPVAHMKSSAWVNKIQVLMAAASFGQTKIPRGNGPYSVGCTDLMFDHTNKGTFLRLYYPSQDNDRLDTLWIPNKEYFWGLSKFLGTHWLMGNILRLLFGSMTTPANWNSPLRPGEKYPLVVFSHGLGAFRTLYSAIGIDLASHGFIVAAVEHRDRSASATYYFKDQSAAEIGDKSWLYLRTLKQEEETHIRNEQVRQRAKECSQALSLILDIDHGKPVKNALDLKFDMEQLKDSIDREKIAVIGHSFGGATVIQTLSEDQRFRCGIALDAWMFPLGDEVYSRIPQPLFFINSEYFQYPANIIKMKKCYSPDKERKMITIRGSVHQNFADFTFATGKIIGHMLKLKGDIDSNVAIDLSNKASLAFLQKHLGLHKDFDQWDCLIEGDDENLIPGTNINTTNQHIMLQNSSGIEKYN
PAFAH1B3 FP inh: PAFAH1B3 enzyme inhibitors, primary screen, biochemical, fluorescence polarization, human | recombinant PAFAH1B3, FP-rhodamine probe | inhibition, % at 3.39 µM | 340,000 compounds, 0.28% hits;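 active means inhibition above the screen-wide average of all tested compounds plus 3 SD, cut at about 25% in these data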;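 further: 0% = enzyme with DMSO only and 100% = wells lacking PAFAH1B3 protein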
PAFAH2 FP inh: PAFAH2 enzyme inhibitors, primary screen, biochemical, fluorescence polarization, human; inhibition, % at 3.39 µM; AID 492956, 2010; Platelet-activating factor acetylhydrolase 2, cytoplasmic (Homo sapiens), Q99487; recombinant PAFAH2, FP-rhodamine activity probe; 340,000 compounds, 0.99% hits;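 active means inhibition above the mean over all tested compounds plus 3 SD, cut at about 30% in these data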;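 further: inhibitors block probe labeling of enzyme so polarization drops; 0% = enzyme with DMSO and 100% = wells lacking PAFAH2 protein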
PAFAH1B2 FP inh: PAFAH1B2 enzyme inhibitors, primary screen, biochemical, fluorescence polarization, human. Platelet-activating factor acetylhydrolase IB subunit alpha2 (Homo sapiens), P68402. recombinant PAFAH1B2, FP-rhodamine activity probe. inhibition, % at 3.39 µM. 340,000 compounds, 1.2% hits;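 active means inhibition above the mean of all tested compounds plus 3 SD, cut at about 24% in these data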;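 further: 0% = enzyme with DMSO and 100% = wells lacking PAFAH1B2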
EBNA-1 inh: EBNA-1 DNA-binding inhibitors, primary screen, biochemical, fluorescence polarization; AID 1950, 2009; inhibition, % at 14.8 µM; 300,000 compounds, 0.34% hits; in the data active means inhibition above about 28%
pPAFAH FP conf: pPAFAH (PLA2G7) enzyme inhibitors, confirmation, biochemical, fluorescence polarization, human. shares compounds with pPAFAH FP inh. recombinant pPAFAH, FP-Rh probe fluorescence polarization. inhibition, % at 3.39 µM. 2,300 compounds, 72% hits. AID 463230, 2010;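 active means mean inhibition of the triplicate above the hit cutoff set for the earlier primary screen, cut at about 25% in these data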;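 further: 0% = enzyme with DMSO and 100% = wells lacking pPAFAH enzyme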
Starred values were filed as active, the others as inactive; · = no result shown.

SMILES	ZTA DNA inh	pPAFAH FP inh	PAFAH1B3 FP inh	PAFAH2 FP inh	PAFAH1B2 FP inh	EBNA-1 inh	pPAFAH FP conf
Cc1cc(NS(=O)(=O)c2ccc(Nc3nc(-c4sc(N)nc4C)cs3)cc2)no1	27	46*	55*	79*	36*	4	42*
CCN(CC)c1ccc(-c2nn3c(-c4n[nH]c5c4CCC5)nnc3s2)cc1	3	35*	2	20	2	-7	45*
O=C1CSC(=S)N1/N=C/c1ccc(O)c(O)c1O	11	67*	19	36*	7	-3	64*
COc1ccccc1CN1C[C@@H]2C[C@@H](c3[nH]c4c(C)cccc4c3C)N3CCC[C@@]23C1=O	6	8	2	-3	-1	3	·
CCOc1ccc(CCNC(=O)COC(=O)/C=C/c2cccc(OC)c2)cc1OCC	0	-1	-7	6	3	-5	·
CC(=O)Nc1ccc(S(=O)(=O)NCC(=O)NC(C)c2ccc(S(N)(=O)=O)cc2)cc1 (centres undefined)	-22	2	-1	-3	1	4	·
O=C(Nc1ccccc1)c1ccsc1	-2	0	1	9	-1	2	·
O=C(Nc1ccccc1)c1ccc2nc(-c3ccco3)c(-c3ccco3)nc2c1	-27	66*	21	27	13	0	22
CCNc1ccc(Br)cc(C(=O)/C=C/c2ccccc2Cl)c1=O	6	46*	9	36*	3	2	28*
COc1ccc(NC(=O)c2cc3c(-c4ccc(OC)c(OC)c4)nn(C)c3s2)cc1OC	-8	46*	14	18	4	18	43*
Cc1cc(/C=C2\C(=N)N3N=C(c4ccco4)SC3=NC2=O)c(C)n1Cc1ccccc1	7	36*	13	16	36*	-5	70*
COc1ccc(CCNC(=O)CC2C(=O)NCCN2CC(C)(C)C)cc1 (centres undefined)	-6	-1	0	7	5	-1	·
Cc1occc1C(=O)NNC(=O)Nc1ccc(F)cc1F	-2	1	11	4	-3	-4	·
CC(CCc1ccccc1)NC(=O)CN1CCN(c2ccccc2)CC1 (centres undefined)	-28	6	-4	0	5	-6	·
Cc1ccc(NC(=S)NNc2ccc(C(=O)O)cc2[N+](=O)[O-])cc1C	3	35*	9	27	6	-1	39*
COc1ccc(S(=O)(=O)/N=C2/NC(=O)/C(=C\c3ccco3)S2)cc1	-10	35*	18	-4	-3	-5	21
Cc1ccccc1S(=O)(=O)Cc1ccc(C(=O)NCCCN2CCCC2)o1	-5	35*	0	-8	5	-9	0
C=CCn1c(N/N=C/c2ccc(O)cc2)nc2ccccc2c1=O	-7	35*	1	4	5	-4	9
O=C(O)c1cc(-c2ccco2)nn1-c1cccc(Cl)c1	10	40*	12	16	9	7	16
CC(Cc1ccc(O)c(O)c1)C(C)Cc1ccc(O)c(O)c1 (centres undefined)	-5	70*	·	·	·	-5	79*
O=C(NCC(=O)N1CCN(c2ccccc2O)CC1)C1CCCCC1	-24	37*	8	24	2	-9	24
COc1ccc(C(=O)OCC(=O)NC(=O)NC2CCCC2)c(OC)c1	-3	3	5	25	1	-1	·
CN(C(=O)CN1C(=O)NC(c2ccccc2)(c2ccccc2)C1=O)C1CCS(=O)(=O)C1 (centres undefined)	5	2	1	6	-1	·	·
O=c1c(O)c(-c2ccccc2)oc2cc(O)cc(O)c12	·	7	23	13	12	·	·
O=C(COC(=O)c1cc(Br)ccc1O)NC1CCCCCC1	14	6	13	25	1	5	·
SMILES	ZTA DNA inh	pPAFAH FP inh	PAFAH1B3 FP inh	PAFAH2 FP inh	PAFAH1B2 FP inh	EBNA-1 inh	pPAFAH FP conf
Cc1ccccc1SC1CCN(Cc2nc(C3CC3)no2)CC1	-5	1	-3	3	-3	-1	·
COC(=O)c1ccccc1-c1c2ccc(=N)cc-2oc2cc(N)ccc12	16	126*	149*	148*	134*	·	132*
C/C(CC(=O)N1CCCC1)=N\NC(=O)c1cc2ccccc2cc1O	-5	48*	7	12	4	-14	15
Oc1ccc(Cc2ccccc2Cl)c(O)c1	·	·	7	1	6	·	·
COc1ccccc1N1C(=O)c2ccc(C(=O)Nc3ccccc3O)cc2C1=O	0	1	3	2	2	8	·
C[C@H]1COC2=C1C(=O)C(=O)c1c2ccc2c1CCCC2(C)C	-1	80*	28*	41*	18	-5	74*
O=C1NN(c2ccccc2)C(=O)/C1=C/c1ccc(Sc2cccc3ccccc23)o1	8	43*	9	21	7	8	36*
CCOC(=O)c1ccc(N2C(=O)CC(Sc3ncccn3)C2=O)cc1 (centres undefined)	1	40*	6	-3	0	-3	5
CN(Cc1c(C(=O)N2CCc3ccccc3C2)nc2ccc(Cl)cn12)C(C1CC1)C1CC1	-12	6	-1	3	3	-11	·
COc1ccc(Cc2nnc(NC(=O)Nc3ccccc3F)s2)cc1	7	-1	1	-8	-3	-4	·
CCCC(=O)OCCNc1cc(SCc2ccco2)c2nonc2c1[N+](=O)[O-]	-16	78*	5	7	4	-12	5
C/C(=N\NC(=O)c1cc2ccccc2cc1O)c1ccc2c(c1)OCO2	-10	55*	-2	9	7	-6	6
CC(=O)Nc1ccc2nc(NC(=O)CCc3ccccc3)sc2c1	9	0	5	6	9	10	·
C=C1c2cccc(O)c2C(=O)C2C(=O)[C@]3(O)C(=O)C(C(N)=O)C(=O)[C@@H](N(C)C)[C@@H]3[C@@H](O)[C@H]12 (some centres undefined)	·	92*	45*	52*	33*	·	9
CCN(CC)c1ccc(-c2sc(Nc3ccccc3)n[n+]2-c2ccc(F)cc2)cc1	3	4	0	0	-6	5	·
Cc1cc(C)n2nc(C(=O)OCC(=O)NCc3ccc(F)cc3)nc2n1	·	-1	2	11	7	·	·
COc1ccccc1N1C(=O)c2ccc(C(=O)Nc3nccs3)cc2C1=O	-10	43*	·	·	·	1	1
